Values joined by “and” are separate entries in the source; they are usually repeats but may differ in a detail not shown here. Equal entries are not always repeated. Inconclusive results are not listed. Entries that show only a call come without a potency. The source holds several records for some structures; these can differ, active in one and inactive in another. Active and inactive are the calls of the source. Unless noted, calls come from the whole dose curve.
Assays:
[1] = Nuclear factor erythroid 2-related factor 2/antioxidant responsive element (Nrf2/ARE) small molecule agonists: qHTS cell viability counter screen in human keratinocytes (AID 1919968; active = well fitted curve in the direction sought with a large enough effect in the repeat runs; an effect the other way counts as inactive or inconclusive; note: nearly all actives have a fitted effect of over 55% in size)
Outline: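 Cytotoxicity was multiplexed with the Nrf2/ARE luciferase assay in the same wells. Stably transfected HaCaT keratinocytes were treated with test compounds for 23 h at 37 C. Cell viability was then measured by CellTiter-Fluor fluorescence.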

[2] = Nuclear factor erythroid 2-related factor 2/antioxidant responsive element (Nrf2/ARE) small molecule agonists: luciferase reporter gene qHTS assay in human keratinocytes (AID 1919969); note: nearly all actives have a fitted effect of over 35% in size; note: potency is the fitted concentration of half-maximal effect
[3] = biological target: Gonadotropin-releasing hormone receptor (Homo sapiens) (UniProt P30968); assay: Human gonadotropin-releasing hormone receptor (GnRHR) small molecule agonists, calcium flux assay in GnRHR-HEK293 cells (AID 1920063); note: nearly all actives have a fitted effect of over 35% in size
Outline: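 Agonist activity was measured as intracellular calcium flux in HEK293 cells engineered to stably express human GnRHR. After dye loading for 1 hour at 37 C, compounds in DMSO were added and fluorescence was followed for 3 minutes.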

[4] = biological target: KiSS-1 receptor (Homo sapiens) (UniProt Q969F8); assay: Human kisspeptin (KISS1R) small molecule agonists, calcium flux assay in KISS1R-HEK293 cells (AID 1920064; active = well fitted curve in the direction sought with a large enough effect in the repeat runs; an effect the other way counts as inactive or inconclusive)
Outline: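 Agonist activity is monitored as intracellular calcium rise in engineered HEK293 cells carrying human KISS1R. Cells are dye-loaded for 1 h at 37 C before compound addition, and fluorescence is recorded for 3 min.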

[5] = G protein-coupled receptor (GPCR) small molecule agonists, calcium flux assay: HEK293 wild type cell line counter screen (AID 1920065)
Outline: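 Seed cells, incubate 18 h (37 C, 5% CO2); add calcium dye, 1 h at 37 C; pin-transfer compounds, ATP control or DMSO; read fluorescence 480/540 nm each second for 3 min.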

[6] = p53 small molecule agonists, cell-based qHTS assay with human liver microsomes: qHTS cell viability counter screen (AID 1963579); note: nearly all actives have a fitted effect of over 45% in size
Outline: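 After the 460/530 nm beta-lactamase read, CellTiter-Glo was added to the same wells and luminescence measured after 30 min at room temperature, giving viability of p53RE-bla cells treated 16 h with compounds plus microsomes and NADPH.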

[7] = p53 small molecule agonists, cell-based qHTS assay with rat liver microsomes: qHTS cell viability counter screen (AID 1963580); note: nearly all actives have a fitted effect of over 45% in size
Outline: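 Rat liver microsome (0.5 mg/mL final) and NADPH (0.5 mg/mL final) co-incubation with compounds for 16 h at 37 C on HCT-116 p53RE-bla cells; cytotoxicity taken from intracellular ATP luminescence.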

[8] = p53 small molecule agonists, cell-based qHTS assay: qHTS cell viability counter screen (AID 1963581); note: nearly all actives have a fitted effect of over 45% in size
Outline: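 Viability was counter-screened in parallel with the p53 agonist reporter by measuring intracellular ATP luminescence in the same HCT-116 p53RE-bla wells after 16 h compound treatment at 37 C.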

[9] = p53 small molecule agonists, cell-based qHTS assay (AID 1963582; active = well fitted activation curve with a large enough effect in the signal ratio in the repeat runs, not every such curve was filed as active; the % refers to the signal ratio)
Outline: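 Cells carrying a p53-responsive bla reporter are treated with test compounds for 16 h at 37 C; beta-lactamase activity is then detected with LiveBLAzer B/G FRET substrate after 2 h at room temperature.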

[10] = biological target: 5-hydroxytryptamine receptor 2A (Homo sapiens) (UniProt P28223); assay: 5-hydroxytryptamine receptor 2A (HTR2A) small molecule antagonists, cell-based qHTS assay (AID 1963586); note: nearly all actives have a fitted effect of over 45% in size; note: potency is the fitted concentration of half-maximal effect
Outline: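 CHO cells stably expressing human HTR2A were plated for 18 h at 37 C, then loaded with calcium dye for 1 h. Compounds were preincubated 5 min at room temperature before DOI (4 nM solution) was added. Kinetic fluorescence was read for 3 min.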

[11] = biological target: 5-hydroxytryptamine receptor 2A (Homo sapiens) (UniProt P28223); assay: 5-hydroxytryptamine receptor 2A (HTR2A) small molecule agonists, cell-based qHTS assay (AID 1963587); note: nearly all actives have a fitted effect of over 30% in size
Outline: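 Kinetic calcium-flux fluorescence (2 min, 1 sec intervals) after compound addition in agonist mode. HTR2A-CHO cells were cultured 18 h, then dye-loaded 1 h at 37 C.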

[12] = biological target: Muscarinic acetylcholine receptor M1 (Homo sapiens) (UniProt P11229); assay: Cholinergic receptor muscarinic 1 (CHRM1) small molecule agonists, cell-based qHTS assay (AID 1963589); note: nearly all actives have a fitted effect of over 35% in size
Outline: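 Cells were plated and incubated 18 h at 37 C/5% CO2, loaded with calcium dye for 1 h at 37 C, then treated with compounds in DMSO. Fluorescence was recorded kinetically at 1 sec intervals.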

[13] = cAMP Responsive Elements (CRE) small molecule agonists, cell-based qHTS assay (AID 1963590); note: potency is the fitted concentration of half-maximal effect
Outline: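 Cells carrying a CRE-driven beta-lactamase reporter (HEK 293T) are seeded, incubated overnight (18 h), and treated with test compounds for 3 h at 37 C; reporter activity is then detected with a FRET substrate after 2 h at room temperature.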

[14] = cAMP Responsive Elements (CRE) small molecule antagonists, cell-based qHTS assay (AID 1963591; active = well fitted inhibition curve with a large enough effect in the signal ratio in the repeat runs, not every such curve was filed as active; the % refers to the signal ratio)
Outline: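 Cells (CRE-bla HEK 293T, DMEM with 10% dialyzed FBS and 25 mM HEPES) are seeded and incubated 18 h. Compounds are added with NKH477 agonist at 0.25 uM final for 3 h, then FRET substrate for 2 h.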

[15] = biological target: Beta-2 adrenergic receptor (Homo sapiens) (UniProt P07550); assay: Adrenergic beta2 receptor (ADRB2) small molecule antagonists, cell-based qHTS assay (AID 1963592); note: series mostly up to about 92 µM; nearly all actives have a fitted effect of over 50% in size
Outline: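 Assay format: CHO-ADRB2 cells, 18-20hr seeding at 37C/5% CO2, then compound plus 1nM isoproterenol agonist mix for 0.5hr RT. Homogeneous time-resolved fluorescence cAMP detection after 1hr, expressed as 665/615 nm ratio.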

[16] = biological target: Beta-2 adrenergic receptor (Homo sapiens) (UniProt P07550); assay: Adrenergic beta2 receptor (ADRB2) small molecule agonists, cell-based qHTS assay (AID 1963593);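 note: CHO cells stably overexpressing human ADRB2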
Outline: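 CHO cells stably over-expressing ADRB2 were plated overnight at 37C, then dosed with compounds plus a stimulation mix containing 100uM IBMX and 25uM Ro-20-1724 for 0.5hr at room temperature. cAMP was measured by HTRF competition, 1hr.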

[17] = biological target: D(2) dopamine receptor (Homo sapiens) (UniProt P14416); assay: Dopamine D2 receptor (DRD2) small molecule agonists, cell-based qHTS assay (AID 1963594); note: nearly all actives have a fitted effect of over 35% in size
Outline: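 cAMP accumulation in DRD2-HEK293 cells measured by HTRF after 1 h detection; compounds added 10 min before NKH477 (200nM […]) forskolin-analogue stimulation, 30 min at room temperature, with Ro20-1724 present at 0.1 mM final.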

[18] = biological target: D(2) dopamine receptor (Homo sapiens) (UniProt P14416); assay: Dopamine D2 receptor (DRD2) small molecule antagonists, cell-based qHTS assay (AID 1963595; active = well fitted inhibition curve with a large enough effect in the signal ratio in the repeat runs, with a control signal flat; the % refers to the signal ratio)
Outline: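 HEK293 cells stably expressing DRD2 were preincubated with 0.1 mM Ro20-1724, then with compound for 10 min at room temperature. Cells were stimulated with 200 nM NKH477 plus 12 nM quinpirole for 30 min, and cAMP was read by HTRF.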

[19] = biological target: Muscarinic acetylcholine receptor M1 (Homo sapiens) (UniProt P11229); assay: Cholinergic receptor muscarinic 1 (CHRM1) small molecule antagonists, cell-based qHTS assay (AID 1963588); note: nearly all actives have a fitted effect of over 40% in size
Outline: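 Compounds were tested at 15 concentrations in three independent runs. Dye-loaded CHRM1-CHO cells were exposed 5 min at room temperature before stimulation by acetylcholine added at 50nM. Intracellular calcium was read kinetically on FDSS for 3 min.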

Chain of Gonadotropin-releasing hormone receptor (Homo sapiens) (P30968 whole entry, looked up): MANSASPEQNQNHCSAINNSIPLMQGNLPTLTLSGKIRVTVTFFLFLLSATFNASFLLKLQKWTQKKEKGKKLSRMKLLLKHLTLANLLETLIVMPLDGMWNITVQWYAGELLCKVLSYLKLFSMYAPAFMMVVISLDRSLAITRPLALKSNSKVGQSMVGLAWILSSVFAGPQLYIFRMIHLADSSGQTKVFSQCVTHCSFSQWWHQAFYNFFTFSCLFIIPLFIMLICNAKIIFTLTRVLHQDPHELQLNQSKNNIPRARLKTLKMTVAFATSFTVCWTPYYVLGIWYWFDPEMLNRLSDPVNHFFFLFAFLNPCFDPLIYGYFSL
Chain of Muscarinic acetylcholine receptor M1 (Homo sapiens) (P11229 whole entry, looked up): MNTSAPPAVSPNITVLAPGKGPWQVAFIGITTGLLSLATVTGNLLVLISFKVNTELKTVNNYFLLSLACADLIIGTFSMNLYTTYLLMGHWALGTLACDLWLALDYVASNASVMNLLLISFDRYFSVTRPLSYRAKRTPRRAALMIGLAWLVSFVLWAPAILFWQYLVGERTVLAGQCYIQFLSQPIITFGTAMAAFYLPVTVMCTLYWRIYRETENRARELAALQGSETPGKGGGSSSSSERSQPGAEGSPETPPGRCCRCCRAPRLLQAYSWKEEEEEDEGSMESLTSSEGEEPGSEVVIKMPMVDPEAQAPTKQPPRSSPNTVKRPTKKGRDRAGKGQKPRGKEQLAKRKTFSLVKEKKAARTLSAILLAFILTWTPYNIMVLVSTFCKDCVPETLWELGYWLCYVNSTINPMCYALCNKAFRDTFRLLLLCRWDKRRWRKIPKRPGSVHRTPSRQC
Chain of D(2) dopamine receptor (Homo sapiens) (P14416 whole entry, looked up): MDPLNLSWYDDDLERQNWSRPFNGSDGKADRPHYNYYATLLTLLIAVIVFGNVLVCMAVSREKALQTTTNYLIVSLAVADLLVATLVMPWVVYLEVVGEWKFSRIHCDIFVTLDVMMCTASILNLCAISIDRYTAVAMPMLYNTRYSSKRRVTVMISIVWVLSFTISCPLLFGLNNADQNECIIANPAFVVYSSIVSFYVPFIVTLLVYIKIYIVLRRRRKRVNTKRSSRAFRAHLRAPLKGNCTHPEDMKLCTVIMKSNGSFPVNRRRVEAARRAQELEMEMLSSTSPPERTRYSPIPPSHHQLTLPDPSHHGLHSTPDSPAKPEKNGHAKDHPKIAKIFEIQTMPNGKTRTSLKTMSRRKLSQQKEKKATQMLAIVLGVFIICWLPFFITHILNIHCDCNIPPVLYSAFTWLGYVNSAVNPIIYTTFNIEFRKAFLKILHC
Chain of KiSS-1 receptor (Homo sapiens) (Q969F8 whole entry, looked up): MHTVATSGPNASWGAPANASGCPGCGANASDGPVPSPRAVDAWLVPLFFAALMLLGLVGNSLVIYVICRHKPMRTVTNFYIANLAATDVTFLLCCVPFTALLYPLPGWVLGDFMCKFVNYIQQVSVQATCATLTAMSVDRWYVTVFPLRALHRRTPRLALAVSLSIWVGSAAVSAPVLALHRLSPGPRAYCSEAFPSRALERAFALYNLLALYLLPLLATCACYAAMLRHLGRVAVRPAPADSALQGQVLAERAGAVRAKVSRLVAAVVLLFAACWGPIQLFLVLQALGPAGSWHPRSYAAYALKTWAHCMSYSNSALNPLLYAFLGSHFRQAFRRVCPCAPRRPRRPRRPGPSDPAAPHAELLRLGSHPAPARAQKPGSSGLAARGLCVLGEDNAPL
Chain of Beta-2 adrenergic receptor (Homo sapiens) (P07550 whole entry, looked up): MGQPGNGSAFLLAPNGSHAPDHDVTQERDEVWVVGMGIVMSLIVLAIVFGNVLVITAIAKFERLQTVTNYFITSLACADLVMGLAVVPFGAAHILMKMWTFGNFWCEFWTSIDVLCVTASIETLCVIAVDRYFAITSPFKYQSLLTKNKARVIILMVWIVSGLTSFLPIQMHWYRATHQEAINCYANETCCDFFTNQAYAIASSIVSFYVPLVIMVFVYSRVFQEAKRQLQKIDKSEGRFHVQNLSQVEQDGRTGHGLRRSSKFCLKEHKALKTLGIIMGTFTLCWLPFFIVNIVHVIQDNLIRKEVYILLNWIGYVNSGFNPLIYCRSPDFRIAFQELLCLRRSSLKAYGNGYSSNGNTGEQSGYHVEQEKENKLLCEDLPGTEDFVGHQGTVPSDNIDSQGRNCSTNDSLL
Chain of 5-hydroxytryptamine receptor 2A (Homo sapiens) (P28223 whole entry, looked up): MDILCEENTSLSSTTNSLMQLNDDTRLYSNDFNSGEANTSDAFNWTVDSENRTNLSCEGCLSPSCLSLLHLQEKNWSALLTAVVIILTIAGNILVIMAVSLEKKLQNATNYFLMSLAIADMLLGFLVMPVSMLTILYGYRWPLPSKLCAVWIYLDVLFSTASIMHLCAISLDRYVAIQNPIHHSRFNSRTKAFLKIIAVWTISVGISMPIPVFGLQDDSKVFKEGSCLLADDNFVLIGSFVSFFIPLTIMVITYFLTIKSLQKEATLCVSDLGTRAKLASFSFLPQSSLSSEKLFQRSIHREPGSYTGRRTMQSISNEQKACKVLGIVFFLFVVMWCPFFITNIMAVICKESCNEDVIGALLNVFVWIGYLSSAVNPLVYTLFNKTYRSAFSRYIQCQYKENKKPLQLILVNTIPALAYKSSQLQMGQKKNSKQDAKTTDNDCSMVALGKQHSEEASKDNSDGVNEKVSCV

SMILES	Potency [1]	Potency [2]	Potency [3]	Potency [4]	Potency [5]	Potency [6]	Potency [7]	Potency [8]	Potency [9]	Potency [10]	Potency [11]	Potency [12]	Potency [13]	Potency [14]	Potency [15]	Potency [16]	Potency [17]	Potency [18]	Potency [19]
COP(=O)(OC)C(O)C(Cl)(Cl)Cl (stereo not drawn)	inactive	43.7 µM (active) and 61.1 µM (active) and inactive	inactive	inactive	inactive	inactive	inactive	inactive	inactive	inactive and 8.39 µM (active)	inactive	inactive	inactive	inactive	inactive	inactive	inactive	inactive	–
ClC(Cl)c1ccccc1	inactive	inactive	inactive	inactive	inactive	inactive	inactive	inactive	–	inactive	inactive	inactive	inactive	inactive	inactive	inactive	inactive	inactive	inactive
COP(=S)(OC)SCN1C(=O)c2ccccc2C1=O	inactive	61.6 µM (active) and 68.6 µM (active) and inactive	inactive	inactive	inactive	inactive	inactive	inactive	inactive	inactive	inactive	inactive	inactive	inactive	inactive	inactive	inactive	inactive	–
NN=C(N)N	inactive	inactive	inactive	inactive	inactive	inactive	inactive	inactive	–	inactive	inactive	inactive	inactive	inactive	inactive	inactive	inactive	inactive	inactive
O=C(O)CCl	inactive	inactive	inactive	inactive	inactive	inactive	inactive	inactive	–	inactive	inactive	inactive	inactive	inactive	inactive	inactive	inactive	inactive	inactive
CNC(=O)O/N=C/C(C)(C)SC	inactive	inactive	inactive	inactive	inactive	inactive	inactive	inactive	inactive	inactive	–	inactive	inactive	inactive	–	inactive	inactive	inactive	inactive
CCN(CC)C(=O)SCc1ccc(Cl)cc1	inactive	inactive	inactive	inactive	inactive	inactive	inactive	inactive	inactive	–	inactive	inactive	inactive	–	inactive	–	inactive	–	–
CCCN(CCOc1c(Cl)cc(Cl)cc1Cl)C(=O)n1ccnc1	inactive	inactive	inactive	inactive	inactive	inactive	inactive	inactive	inactive	inactive	–	inactive	27.9 µM (active) and 48.6 µM (active)	inactive	inactive	–	inactive	inactive	inactive
